Our source for the growth values is PubChem BioAssay (NCI).

Where “and” joins values, the source holds several entries; their conditions need not be identical. Identical values can stand only once. This is part of a sample that, as a whole, favours compounds with a hit. Of some 83,000 tested, about 20% had one in any assay.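 Activity criterion: percent growth below 10, measured after cells in 96-well plates were exposed to a single compound concentration for 48 hours.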 Unmarked numbers belong to inactive results. Calls of active or inactive are those of the source.

The assay deals with MDA-MB-468 breast. The experiment in a line: NCI-60 one-dose screen, 48 h (100 = growth as untreated, 0 = no growth, -100 = all killed). Conditions: 10 µM unless noted.
Take `COC1=C(OC)C(=O)C(SC/C=C(\C)CCCC(C)CCCC(C)CCCC(C)C)=CC1=O` (stereo not given): the growth is 42.6%.

Turning to `Fc1ccc([I+]c2ccc(F)cc2)cc1`, the growth was 30%.

In the case of `COc1ccc(-c2nnc(SCC(=O)c3ccc(Cl)cc3)o2)cc1`, the growth was 109%.

Take `COc1ccc2[nH]c(O)c(/C=c3/cc4c(c(-c5ccc(F)cc5)n3)=Nc3ccccc3-4)c2c1`: the growth was 67.4%. Then `COc1ccc2c(=O)cc(-c3ccccc3)[nH]c2c1`, with 7.37% (active) and -4.48% (active); and `CCN(CC)CCC(=O)c1cccc2ccccc12`, with 84.5%; and `CN(C)CCN1C(=O)c2cccc3c(-c4ccc(-c5nc6c7ccccc7c7ccccc7c6[nH]5)cc4)ccc(c23)C1=O`, with 108%.

`c1cc(-c2ccc3c(c2)OCO3)n2nccc2n1`: the growth was 95%. Then `C#CCn1c(C)cc(C)c(C#N)c1=O`, with 132%; and `FC(F)(F)c1cn(CCN2CCOCC2)c2ncnc(Cl)c12`, with 9.54% (active); and `Cc1cc2c(c(C)c1Cl)C(=O)/C(=C/c1ccc(O)c(O)c1)O2`, with 109%.

Turning to `O=C(Cn1c(=O)sc2nc3ccccc3nc21)Nc1ncc(Cc2cccc(Cl)c2Cl)s1`, the growth is 107%. On to `COc1cc(N2C(=O)c3nccnc3C2=O)cc(OC)c1OC`, for which the growth is 115%. On to `O=C(/C=C/c1ccc(Cl)cc1)c1ccc(Nc2nc(NCCO)nc(Nc3ccc(Cl)cc3)n2)cc1`, for which the growth is 68.4%. The same measure for `CCOCC(=O)C(C#N)c1ccc(Cl)c(Cl)c1` (stereo not given): 90.9%; for `CNS(=O)(=O)Nc1nccc(Cc2c(C)c3ccc(Oc4ncccn4)cc3oc2=O)c1F`: 62.9%. `Nc1ccc(N=Nc2ccccc2)c2cc(S(=O)(=O)O)ccc12`: the growth was 109%. Then `COc1ccc2c(c1)CCc1c-2n[nH]c1-c1[nH]nc2c1CCc1cc(OC)ccc1-2`, with -6.6% (active). In the case of `COc1ccc(/C(C)=C(\c2ccc(Cl)cc2)c2ccc(OCCN3CCCCC3)cc2)cc1`, the growth is 55.5%.

For the compound `O/N=C1\c2ccccc2-c2ccc(Br)cc21`, the growth is 108%.

As to `O=C(CCCCCCNC(=O)C(O)(O)C(F)(F)F)Nc1ncc(-c2ccc(Br)cc2)s1`, the growth was -35.8% (active). Take `CCCCCCCCCCCCCCCC[n+]1cccc(C#N)c1`: the growth was -27.5% (active). The same measure for `CN(C)CC(C(=O)c1ccccc1)c1ccccc1` (stereo not given): -47.8% (active); for `Cc1oc(-c2ccccc2Cl)cc1C(=O)Nc1ccc(S(N)(=O)=O)cc1`: 109%. Then `COC(=O)[C@]12CC[C@@H](C)[C@H](C)[C@@H]1C1=CC[C@@H]3[C@@]4(C)C(C=O)=C[C@@](C)(COC(C)=O)[C@@H]4[C@H](O)C[C@@]3(C)[C@]1(C)CC2`, with -19.2% (active); and `Oc1ccc(Cc2ccc(O)c(C3CC(c4ccc(Cl)cc4)=NN3)c2)cc1C1CC(c2ccc(Cl)cc2)=NN1` (stereo not given), with 23.3%; and `Cc1nn(-c2nc3ccccc3[nH]2)c2c1C(c1ccc3c(c1)OCO3)CC(=O)N2` (stereo not given), with 47.7%. As to `Cc1ccc(NC(=S)NNC(=S)Nc2ccc(C)cc2)cc1`, the growth is 99.3% and 34%. Consider `Nc1ncnc2[nH]ncc12`, for which the growth is -20.3% (active). As to `CCOC(=O)c1ccc2[nH]c(O)c(C(=Nc3ccc(N(C)C(=O)CN4CCN(C)CC4)cc3)c3ccccc3)c2c1`, the growth is -84.4% (active). Then `O=C(c1cccc(N2CCOCC2)n1)c1c[nH]c2ccccc12`, with 89.5%. For the compound `O=C(/C=C/c1ccccc1)c1ccc(Nc2nc(NCCO)nc(Nc3ccc(Cl)cc3)n2)cc1`, the growth is 64.5%. The same measure for `O=[N+]([O-])c1ccccc1NCSc1ccc(Cl)cc1`: 92.1%; for `O=C1c2cc3c(cc2-c2c1c1ccc(F)cc1c(=O)n2C[C@H](O)[C@H](O)[C@H](O)CO)OCO3`: -39.9% (active). The same measure for `CC(=O)Nc1ccc(C)c(Nc2cc(-c3ccc(-n4cccn4)cc3)[nH]n2)c1`: 20%. The same measure for `COc1cc(/C=C/C(=O)c2cc(-c3ccccc3)ccc2O)cc(OC)c1OC`: 58.3%; for `CN1C(=S)N(C)C2C1NN=C1SC(c3ccccc3)=CC(=O)N12` (stereo not given): 62.9%. Regarding `O=C(CSc1nc2ccccc2c(=O)n1-c1ccccc1)Nc1ccc(-c2nc3ccc([N+](=O)[O-])cc3[nH]2)cc1`, the growth is 81.5%.

Take `O=C1/C(=C/c2ccc3c(c2)OCO3)SC(=S)N1C1c2ccccc2Oc2ccccc21`: the growth was 90.4%. Regarding `CC1=NN(C(=O)c2nn(-c3ccc(Cl)cc3)cc2O)C(=O)C1`, the growth is 54.6%.
